DT40 TDP1 no CPT = qHTS for Inhibitors of human tyrosyl-DNA phosphodiesterase 1 (TDP1): qHTS in cells in absence of CPT | Potency, µM (series often up to 46.2 µM), for inactives: at the top dose activity change, negative = growth inhibition, usual class: inhibitors | 420,000 compounds, 15% hits | DT40 Tdp1-/- hTDP1 cells, no CPT, ATP luminescence, 48 h; further: on the % scale 0 is the no-effect control and ±100 the full control effect; nearly all actives have a fitted effect of over 55% in size
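Growth of hTDP1-complemented DT40 Tdp1-knockout cells is measured by ATP luminescence after at least 48 hr compound exposure at 37 °C, with DMSO substituting for the 20 nM CPT used in the parallel screen.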
ATXN2 expr inh = reduces ATXN2 reporter expression in HEK-293 cells; HEK-293 ATXN2-luciferase reporter, luminescence, 24 h; 360,000 compounds, 0.72% hits; AID 1745845; Potency, µM (top dose mostly 57 µM), for inactives: at the top dose activity change, negative = inhibition, hits mostly inhibitors; further: on the % scale 0 is the no-effect control and ±100 the full control effect; nearly all actives have a fitted effect of over 55% in size
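qHTS (up to 57 uM final) was run with 24 h compound exposure of reporter cells at 37 °C. Each well was multiplexed: SteadyGlo luminescence measured ATXN2-luciferase expression after a fluorogenic Gly-Phe-AFC viability readout (25 uM final).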
HepG2 viability = kills HepG2 cells in TGF-b inhibitor counter-screen. HepG2 CAGA-GFP viability, ATP luminescence, 18 h. Potency, µM (highest dose often 46.1 µM), for the others: at the highest dose activity change, negative = cytotoxicity, hits mostly cytotoxic. 410,000 compounds, 0.76% hits
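HepG2 CAGA-GFP cells (1000/well, DMEM with 1% FBS) received compound, then TGF-beta at 500 pg/mL final, and were incubated 18 hours at 37 degrees C. Viability was read by CellTiter-Glo luminescence. Media-only wells were set as complete cell-killing and DMSO as no toxicity.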
TGFb SMAD3 inh = TGF-b pathway inhibition. HepG2 CAGA-GFP TGF-b/SMAD3 reporter, GFP fluorescence, 18 h; TGF-beta stimulated, 500 pg/mL final. Potency, µM (doses to about 46.1 µM), for the others: at the highest dose activity, negative = inhibition, hits mostly inhibitors. 410,000 compounds, 1.2% hits; further: on the % scale 0 is the no-effect control and ±100 the full control effect; nearly all actives have a fitted effect of over 65% in size
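Using HEPG2 CAGA-GFP reporter cells at 1000 cells/well, we pinned test compounds, stimulated with recombinant TGF-beta (500 pg/mL final) and measured total well GFP after 18 h.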
TDP1 cell CPT = DT40-hTDP1 cell growth loss with CPT; chicken DT40 Tdp1-/-;hTDP1 cells + 20 nM CPT, ATP luminescence, 48 h; Potency, µM (series often up to 46.2 µM), for inactives: at the top dose activity change, negative = growth inhibition, most hits filed as inhibitors; 420,000 compounds, 12% hits; further: on the % scale 0 is the no-effect control and ±100 the full control effect; nearly all actives have a fitted effect of over 55% in size
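Cell growth measured by CellTiter-Glo luminescence after a minimum 48 h, 37 C compound exposure with 20 nM CPT in Tdp1-knockout DT40 cells stably expressing hTDP1, seeded 400/well; qHTS titration format.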
S2 tox = cell viability loss in ATXN counter-screen | S2 cells (HEK-293 line with an ATXN2-luciferase reporter) viability, CellTiter-Fluor protease fluorescence, 24 h | Potency, µM (doses to about 56.7 µM), usual class: cytotoxic | 400,000 compounds, 0.49% hits | AID 651635; further: nearly all actives have a fitted effect of over 40% in size
* hit, by the source's call; i = inactive; ? = inconclusive; . = no result given; [ ] = remark or other dose. Compounds with a hit are over-represented: about 17% of the library has one in this group of screens. The call rests on the fitted dose curve; in most records, active means well fitted curve in the direction sought with a large enough effect; inconclusive means small, poorly fitted or top-dose-only effect, or another doubt; inactive means no such curve, though single readings can be large; an effect the other way counts as inactive or inconclusive. Potency means the concentration at half of the fitted maximal effect.

SMILES | DT40 TDP1 no CPT | ATXN2 expr inh | HepG2 viability | TGFb SMAD3 inh | TDP1 cell CPT | S2 tox
COc1ccc(C(=O)NCC2(N3CCN(C)CC3)CCCCC2)cc1 | 6% | . | 0% | 3% | 2% | .
CCCCC(=O)NC(c1ccc(N(C)C)cc1)c1ccc2cccnc2c1O (centres undefined) | 0.73µM* | ? | -62% | ? | 1µM* | ?
CC(=O)c1cc(NC(=O)c2ccc([N+](=O)[O-])cc2)c(=O)oc1C | 23µM* | 0%[11.3 µM] | 27% | 42% | ? | i
Cc1cccc(N2CCN(C(=O)N3CCOCC3)CC2)c1C | 21µM* | -27% | 5% | -2% | ? | i
O=C(CSc1nc(-c2cccc(F)c2)[nH]c1-c1ccccc1)Nc1ccc2c(c1)OCCO2 | 12µM* | ? | -52% | ? | 15µM* | ?
CC(C)CC(C(=O)N1CCOCC1)N1Cc2ccccc2C1=O (centres undefined) | 2% | 0% | -13% | -27% | 0% | i
CCCCNC(=O)CSc1nc2cc3c(cc2c(=O)n1Cc1ccco1)OCO3 | 16µM* | -15% | 2% | -20% | 18µM* | i
CCCCCCCCN1C(=O)[C@H](CC(=O)NCCC(C)C)C[C@@]2(C(=O)OC)CCCCC=C12 | 16µM* | ? | . | . | ? | ?
CCC(C(=O)NCc1ccccc1)n1c(-c2ccc3c(c2)CCO3)nc2ccccc21 (centres undefined) | ? | . | . | . | 15µM* | .
C[C@H](CO)N1C[C@H](C)[C@@H](CN(C)C(=O)Nc2ccc(C(F)(F)F)cc2)Oc2c(NC(=O)Nc3ccccc3)cccc2C1=O | ? | ? | -44% | ? | ? | .
COC(=O)c1cc(NC(=O)CC(=O)c2cccc(N)c2)cc(C(=O)OC)c1 | -5% | . | 2% | -11% | 5% | i
O=c1c2c(-c3ccccc3)csc2nc2c3ccccc3c(NCCN3CCOCC3)nn12 | 5.2µM* | ? | -4% | 0% | 8.2µM* | .
O=c1c2ccccc2nc(SCc2ccccc2)n1Cc1ccco1 | ? | -11% | -16% | -24% | -23% | i
Cn1cc(C(=O)O)c(=O)c2cc(S(=O)(=O)N3CCOCC3)ccc21 | 23µM* | . | -32% | ? | 16µM* | .
O=C(CCCn1c(=O)c2ccccc2n(CC(=O)Nc2cccc(Cl)c2)c1=O)NCc1ccc2c(c1)OCO2 | 15µM* | -2% | -3% | ? | ? | i
Cc1cc(C(=O)CSc2nncs2)c(C)n1-c1c(C)n(C)n(-c2ccccc2)c1=O | -2% | 28% | -2% | -4% | 3% | i
CCc1ccc(C(C(=O)NCc2ccc(F)cc2)N(C(=O)c2csnn2)C2CC2)cc1 (centres undefined) | ? | -5% | -5% | -4% | -11% | i
CCN(CC)c1ccc(/C=N/NC(=O)CNC(=O)C2COc3ccccc3O2)c(O)c1 (centres undefined) | 3.3µM* | ? | -21% | ? | 5.8µM* | i
Cc1ccc(S(=O)(=O)N(CC2CO2)c2cccc([N+](=O)[O-])c2)cc1 (centres undefined) | 23µM* | -1% | -5% | ? | 12µM* | i
Cc1cccc(Cn2c(CN3CCC(C(=O)NCCc4ccccc4)CC3)cc3ccccc32)c1 | 18µM* | -17% | -31% | -5% | ? | ?
CC(=O)N1CCc2ccc(S(=O)(=O)N3CCc4ccccc43)cc21 | 5.2µM* | ? | -23% | -24% | 21µM* | .
COc1ccc(CCN2CC(C(=O)N3CCN(C(C)=O)CC3)CCC2=O)cc1 (centres undefined) | -7% | 4% | -8% | -11% | -21% | i
CSc1ncccc1C(=O)N(C)CC(=O)Nc1cccc(F)c1 | 2% | 0% | 2% | 0% | 0% | i
CC(NC(=O)COc1ccccc1)C(c1ccccc1)N1CCN(C)CC1 (centres undefined) | ? | 7% | 12% | 0% | ? | i
O=C1CC(N2CCOCC2)C(=O)N1c1cccc(Cl)c1 (centres undefined) | -8% | 5% | -24% | 6% | -19% | i
SMILES | DT40 TDP1 no CPT | ATXN2 expr inh | HepG2 viability | TGFb SMAD3 inh | TDP1 cell CPT | S2 tox
Cc1ccc(S(=O)(=O)N2[C@@H](c3ccc(Cl)c(Cl)c3)C(C(=O)O)=C[C@H]2C(C)(C)C)cc1 | ? | 9% | -30% | ? | ? | i
Fc1cccc(Nc2nc(-c3ccncc3)nc3ccccc23)c1 | . | -20% | -45% | 8% | . | i
CSc1ccc(Cl)c(C(=O)Nc2nccs2)c1 | -3% | . | 5% | 9% | -9% | i
COc1cc(C2c3cc4c(cc3OC(N3CCCC3)C2C)OCO4)cc(OC)c1O (centres undefined) | 16µM* | -6% | 0% | 0% | ? | i
CCN1C(=O)[C@H]2[C@@H](c3ccc(-c4ccc(F)cc4)c(OC)c3)N3CCCC[C@@]3(C(=O)OC)[C@H]2C1=O | 16µM* | -32% | -32% | ? | 23µM* | ?
CC(=O)Nc1c2c3c(cccc3n(C)c1=O)C(=O)c1ccccc1-2 | -29% | -9% | -3% | 11% | -12% | i
CCOC(=O)C1=C(COC(=O)/C=C/c2ccc(O)c(OC)c2)NC(=O)NC1C (centres undefined) | ? | 2% | 3% | 12% | ? | i
COC(=O)N/N=C/c1ccc(-c2ccc(C)c(Cl)c2)o1 | 0% | 10% | 9% | 0% | 2% | i

Compound activity (PubChem BioAssay)
